An excerpt weighted towards active compounds, which were near 11% of everything screened.
RORg inh – ROR gamma (mouse) transcription inhibition | 310,000 compounds, 5.4% hits | Drosophila S2 Gal4-RORgamma UAS-luciferase reporter, 20 h | P51450 | Potency, µM (doses to about 53.6 µM), most hits filed as inhibitors; further: nearly all actives have a fitted effect of over 60% in size
Target sequence (P51450 whole entry, looked up, the tested form may be a part): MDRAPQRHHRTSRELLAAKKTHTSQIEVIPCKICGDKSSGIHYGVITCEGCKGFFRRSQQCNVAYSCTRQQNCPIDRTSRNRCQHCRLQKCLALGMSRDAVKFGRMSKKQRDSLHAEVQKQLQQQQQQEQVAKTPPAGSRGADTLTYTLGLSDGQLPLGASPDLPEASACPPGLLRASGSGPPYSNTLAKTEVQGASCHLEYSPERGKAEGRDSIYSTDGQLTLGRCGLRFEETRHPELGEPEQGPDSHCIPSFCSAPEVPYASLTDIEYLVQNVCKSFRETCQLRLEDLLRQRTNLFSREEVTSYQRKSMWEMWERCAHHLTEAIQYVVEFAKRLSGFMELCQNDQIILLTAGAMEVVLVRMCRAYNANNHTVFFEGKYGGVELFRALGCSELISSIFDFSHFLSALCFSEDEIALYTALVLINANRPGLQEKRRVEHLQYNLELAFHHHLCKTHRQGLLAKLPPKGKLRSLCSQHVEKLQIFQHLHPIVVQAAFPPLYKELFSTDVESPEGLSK
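Drosophila S2 cells stably expressing Gal4-DBD/mouse RORγ fusion under metallothionein promoter plus UAS-luciferase; compound 1 h, then 700 uM CuSO4 induction for 20 h at ambient temperature; inhibition read as reduced luminescence.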
VP16 counter – inhibits Gal4-VP16 luciferase reporter, ROR gamma counter-screen. Drosophila S2 Gal4-VP16 UAS-luciferase, luminescence, 20 h. Potency, µM (doses to about 53.6 µM), most hits filed as inhibitors. 310,000 compounds, 3.5% hits;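 further: Gal4-VP16 expression switched on by copper sulfate through the metallothionein promoter; nearly all actives have a fitted effect of over 50% in size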
SW480 rereplic – inducers of DNA re-replication in SW480 colon cancer cells; Potency, µM (series often up to 46.1 µM), actives largely listed as activators; SW480 DNA re-replication, Hoechst DNA content imaging, 48 h; 340,000 compounds, 1.8% hits; further: nearly all actives have a fitted effect of over 55% in size
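Per well, 250 cells were exposed to pinned compound for 48 hr. Nuclear DNA was visualised with Hoechst (40 min, 37 C) and total object intensity recorded by fluorescence scanning.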
IL1B secr inh – inflammasome signaling inhibition, IL-1 beta readout | 360,000 compounds, 4.7% hits | activity change, % at 57.5 µM | THP-1 LPS/ATP IL-1B secretion, AlphaLISA, 16 h; hits give low values; in the data active means activity change below about -50%; inconclusive means mostly about -30% to -49%
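Secreted IL-1B measured by AlphaLISA bead assay after 16 h compound exposure of THP-1 cells; compounds (final up to 57.5 uM) added 1 h before LPS (250 ng/mL) and ATP (1.25 mM) stimulation; lower signal means less secretion.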
MCF10A rereplic – inducers of DNA re-replication in MCF 10A breast cells; Potency, µM (top dose mostly 46.1 µM), actives largely listed as activators; AID 624296; 350,000 compounds, 2.9% hits; MCF 10A DNA re-replication, Hoechst nuclear intensity, 48 h; further: nearly all actives have a fitted effect of over 50% in size
A number is an active result; i = inactive; ? = inconclusive; nt = not tested or not shown; [ ] = remark or other dose. Unless noted, the call rests on the fitted dose curve; in most records, active means well fitted curve in the direction sought with a large enough effect; inconclusive means small, poorly fitted or top-dose-only effect, or another doubt; inactive means no such curve, though single readings can be large; an effect the other way counts as inactive or inconclusive.

SMILES | RORg inh | VP16 counter | SW480 rereplic | IL1B secr inh | MCF10A rereplic
COc1cccc(-c2cc(=O)c3cc(NC(=O)c4ccc(N(C)C)cc4)ccc3[nH]2)c1 | i | ? | 0.581µM | i | 0.411µM
CS(=O)(=O)c1cccc(-c2nnc(NC(=O)c3ccc(S(=O)(=O)N4CCCC4)cc3)o2)c1 | nt | nt | i | i | i
COCCn1c(=O)c(-c2ccc(Cl)cc2)nc2cnc(N3CCNCC3)nc21 | i | i | nt | nt | nt
O=C(Nc1cccc(S(=O)(=O)C(F)F)c1)c1ccc(Cl)c(S(=O)(=O)N2CCOCC2)c1 | i | ? | i | -62.6 | ?
CCOC(=O)C1CCCN(C(=O)c2ccc(C(F)(F)F)nc2C)CC1 (stereo unspecified) | nt | nt | nt | i | nt
Cn1nc(C(=O)Nc2ccc(S(=O)(=O)N3CCCCC3)cc2)c2ccccc2c1=O | i | i | i | i | i
COCCCN1C(=O)C(CC(=O)NC2CCCCC2)CC(C(=O)N2CCOCC2)=C1C (stereo unspecified) | nt | nt | nt | i | nt
Cc1ccc2oc(-c3cccc(NC(=O)Cc4cccs4)c3)nc2c1 | i | i | i | i | 14.6µM
COc1cc(/C=N/O)ccc1OCc1ccccc1Cl | 1µM | 5µM | i | i | i
COCCNC(=S)Nc1ccccn1 | 18µM | ? | ? | i | ?
Cc1cc(C(=O)COC(=O)c2ccc([N+](=O)[O-])o2)c(C)n1CC1CCCO1 (stereo unspecified) | 20µM | i | i | i | i
CC[C@@]1(C(=O)OC)N[C@H](CN(C)S(=O)(=O)c2ccc(C(C)(C)C)cc2)[C@@H]2C(=O)N(C)C(=O)[C@@H]21 | nt | nt | i | i | i
O=C(Nc1cccc(-c2cccc(Cl)c2)c1)C1CCN(Cc2ccccn2)CC1 | 20µM | ? | ? | -74 | i
COC(=O)c1ccc2c(=O)n(Cc3ccc4c(c3)OCO4)c(=S)[nH]c2c1 | 2.5µM | 3.5µM | ? | i | i
Cc1c(C#N)c2n(c1C)CCCC(=O)N2 | nt | nt | nt | i | nt
O=C(Nc1ccccc1)c1ccc(Nc2c([N+](=O)[O-])cc([N+](=O)[O-])c3ccccc23)cc1 | i | i | i | i | i
O=C(c1cnccn1)N1CCC[C@@]2(CCN(c3cccc(-c4ccccc4)c3)C2)C1 | i | i | nt | nt | nt
COC(=O)C/C=C\[C@@H](C)[C@@H](/C=N\O[C@@H](C)c1cn([C@H]2COC[C@H]2O)nn1)OC | i[10 µM] | i[10 µM] | nt | nt | nt
Cc1ccc2nc(SCC(=O)NCCCN3CCCC3=O)[nH]c2c1 | nt | nt | i | i | i
CC(C)N1CCC(N2CCN(Cc3ccc(-c4ccc(Cl)cc4)o3)CC2CCO)CC1 (stereo unspecified) | i | i | ? | -69.5 | i
COc1cc(O)c2c(c1)C(=O)c1cc(C)cc(O)c1C2=O | i | i | nt | nt | nt
CC1(C)CC(=O)C(C(C2=C(O)CC(C)(C)CC2=O)c2cccs2)C(=O)C1 (stereo unspecified) | ? | i | ? | -96.1 | ?
CCOC(=O)N1CCN(S(=O)(=O)c2ccc(C(=O)Nc3nc4ccc(F)cc4s3)cc2)CC1 | i | i | i | i | 16.4µM
CCC1=C2CC[C@H]3C(=O)NC(=O)[C@H]3[C@H]2[C@@]2(C)C(=NCCOC)OC(=O)N2C1=O | i | i | nt | nt | nt
CCOc1ccc(/C=N/NC(=O)Cc2ccccc2)cc1CN1CC2CC(C1)c1cccc(=O)n1C2 (stereo unspecified) | nt | nt | ? | -104.5 | ?
SMILES | RORg inh | VP16 counter | SW480 rereplic | IL1B secr inh | MCF10A rereplic
O=C(NN=Cc1ccc(N2CCOCC2)s1)c1ccc([N+](=O)[O-])cc1 | nt | nt | i | ? | i
O=C(c1ccccc1[N+](=O)[O-])N1N=C(c2ccccc2)CC1(O)C(F)(F)F (stereo unspecified) | ? | i | i | i | i
N=c1c(C(=O)NCCN2CCOCC2)cc2c(=O)n3ccccc3nc2n1Cc1ccc(F)cc1 | i | i | 2.1µM | ? | 1.3µM
COc1cc2c(cc1OC)C1O[C@](CCCCN3C(=O)c4ccccc4C3=O)(C2)Oc2cc(C)n(Cc3ccccc3)c(=O)c21 | i[10 µM] | ? | nt | nt | nt
Cc1ccnc(NC(=O)c2ccc(C(=O)c3ccccc3)cc2)c1 | nt | nt | i | i | ?
COC(=O)c1ccc2c(=O)n(CCO)c(=S)[nH]c2c1 | i | i | i | i | ?
COc1ccc(NC(=O)CC(c2ccc(F)cc2)c2ccc(OC(C)C)cc2)cc1 (stereo unspecified) | i | i | i | i | 18µM

Bioassay records deposited in PubChem by National Center for Advancing Translational Sciences (NCATS).
